Reference: PubChem BioAssay AID1159580 (chemical genetic matrix, 2015)
“And” between values parts separate entries of the source, which are not always exact repeats. Equal entries are not always repeated. The whole screen tested about 5,500 compounds, of which about 2,000 (36%) were called active. Not shown: some 18% with an inconclusive outcome. No stated cut-off is given here; in the data, active means normalized growth mostly below about 0.91 (no sharp cut-off); inconclusive means no clear call, values can overlap the other calls; inactive means mostly above about 0.92. Some of the results follow.

Experiment: chemical genetic growth profiling, strain panel (AID 1159580);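 further: tested at 20 µM; growth read once vehicle control cultures reached saturation at 30 °C; 1 = growth at the plate median or of vehicle wells; lower values mean less growth of the strain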
Conditions: S. cerevisiae deletion strains, growth OD

Measured: normalized growth

COc1c2ccoc2nc2c(OC)c(OCC(O)C(C)(C)O)ccc12 (configuration not stated)
inactive: locus YAL013W, strain DEP1, active compounds read low 0.992 | locus YAL021C, strain ccr4, active compounds read low 1.04 | locus YAL026C, strain drs2, active compounds read low 1.02 | locus YAL030W, strain snc1, active compounds read low 1.01 | locus YBL061C, strain skt5, active compounds read low 1.02 | locus YBR009C, strain hhf1, active compounds read low 1.02 | locus YBR021W, strain FUR4, active compounds read low 0.992 | locus YBR023C, strain chs3, active compounds read low 1.02 | locus YBR171W, strain sec66, active compounds read low 1.02 | locus YBR229C, strain ROT2, active compounds read low 1 | locus YBR231C, strain swc5, active compounds read low 1.01 | locus YBR279W, strain paf1, active compounds read low 1.01 | locus YCL011C, strain gbp2, active compounds read low 1.03 | locus YCL016C, strain dcc1, active compounds read low 1.02 | locus YCL029C, strain bik1, active compounds read low 0.974 | locus YCL061C, strain MRC1, active compounds read low 1.03 | locus YCL069W, strain vba3, active compounds read low 1.01 | locus YCR088W, strain abp1, active compounds read low 1.02 | locus YDL005C, strain med2, active compounds read low 1.01 | locus YDL035C, strain GPR1, active compounds read low 0.992 | locus YDL040C, strain nat1, active compounds read low 1.01 | locus YDL074C, strain BRE1, active compounds read low 1.02 | locus YDL101C, strain DUN1, active compounds read low 1 | locus YDL134C, strain PPH21, active compounds read low 0.991 | locus YDL185W, strain tfp1, active compounds read low 0.974 | locus YDL192W, strain arf1, active compounds read low 0.984 | locus YDR001C, strain nth1, active compounds read low 1.01 | locus YDR069C, strain doa4, active compounds read low 1.03 | locus YDR101C, strain arx1, active compounds read low 1 | locus YDR137W, strain rgp1, active compounds read low 1.02 | locus YDR150W, strain NUM1, active compounds read low 0.99 | locus YDR159W, strain sac3, active compounds read low 1.01 | locus YDR162C, strain NBP2, active compounds read low 1.02 | locus YDR195W, strain ref2 0.976 | locus YDR297W, strain sur2, active compounds read low 1.02 | locus YDR318W, strain mcm21, active compounds read low 0.981 | locus YDR334W, strain swr1, active compounds read low 1.02 | locus YDR335W, strain msn5, active compounds read low 1.02 | locus YDR388W, active compounds read low 0.997 | locus YDR392W, strain spt3, active compounds read low 0.982 | locus YDR502C, strain sam2, active compounds read low 1.01 | locus YEL003W, strain gim4, active compounds read low 1.01 | locus YEL037C, strain rad23, active compounds read low 1.01 | locus YEL061C, strain CIN8 (second series), active compounds read low 1.01 | locus YEL061C, strain CIN8, active compounds read low 1 | locus YER015W, strain faa2, active compounds read low 1.02 | locus YER016W, strain bim1, active compounds read low 1.01 | locus YER110C, active compounds read low 0.983 | locus YER111C, strain swi4, active compounds read low 1.02 | locus YER155C, strain BEM2 (second series), active compounds read low 1.04 | locus YER155C, strain BEM2, active compounds read low 0.996 | locus YER167W, strain BCK2, active compounds read low 0.972 | locus YFR010W, strain ubp6, active compounds read low 1.02 | locus YGL078C, strain dbp3, active compounds read low 0.983 | locus YGL086W, strain mad1, active compounds read low 0.976 | locus YGL167C, strain pmr1, active compounds read low 1.01 | locus YGL173C, strain kem1, active compounds read low 1.02 | locus YGL227W, strain vid30, active compounds read low 1.02 | locus YGL240W, strain doc1, active compounds read low 1.04 | locus YGL248W, strain PDE1, active compounds read low 0.991 | locus YGL253W, strain hxk2, active compounds read low 1.02 | locus YGR078C, strain PAC10, active compounds read low 1.02 | locus YGR135W, strain pre9, active compounds read low 0.995 | locus YGR229C, strain SMI1, active compounds read low 1.02 | locus YGR252W, strain gcn5, active compounds read low 0.984 | locus YHR013C, strain ard1, active compounds read low 1.03 | locus YHR027C, strain rpn1, active compounds read low 1.01 | locus YHR030C, strain SLT2, active compounds read low 0.99 and 1.02 | locus YHR079C, strain IRE1 (second series), active compounds read low 1 | locus YHR079C, strain IRE1, active compounds read low 1.03 | locus YHR094C, strain hxt1, active compounds read low 0.971 | locus YHR129C, strain ARP1, active compounds read low 1 | locus YHR142W, strain chs7, active compounds read low 1.03 | locus YHR200W, strain rpn10, active compounds read low 0.974 | locus YIL066C, strain RNR3, active compounds read low 0.998 | locus YIL073C, strain SPO22, active compounds read low 0.9 | locus YIL125W, strain kgd1, active compounds read low 0.999 | locus YIR030C, strain dcg1, active compounds read low 0.983 | locus YJL092W, strain hpr5, active compounds read low 1.01 | locus YJL095W, strain BCK1 (second series), active compounds read low 1.01 | locus YJL095W, strain BCK1, active compounds read low 1.05 and 1 | locus YJL115W, strain asf1, active compounds read low 1.02 | locus YJL129C, strain trk1, active compounds read low 1.04 | locus YJL134W, strain LCB3, active compounds read low 0.989 | locus YJL154C, strain vps35, active compounds read low 1.02 | locus YJL164C, strain tpk1, active compounds read low 1.02 | locus YJL166W, strain qcr8, active compounds read low 1.02 | locus YJL168C, strain set2, active compounds read low 0.995 | locus YJL187C, strain SWE1 (second series), active compounds read low 1.01 | locus YJL187C, strain SWE1, active compounds read low 1.01 | locus YJR043C, strain POL32, active compounds read low 0.987 | locus YJR066W, strain TOR1, active compounds read low 0.964
